From ChEMBL document CHEMBL1961873, “Compounds: GSK PKIS; Assays: Nanosyn kinase panel” (2012)

Legend:
[1] = biological target: T1, Serine/threonine-protein kinase D2 (Homo sapiens) (UniProt Q9BZL6); details: at 1 µM;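 note: mean value of PRKD2 inhibition, from the GSK PKIS screening panel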
T1 sequence (whole entry): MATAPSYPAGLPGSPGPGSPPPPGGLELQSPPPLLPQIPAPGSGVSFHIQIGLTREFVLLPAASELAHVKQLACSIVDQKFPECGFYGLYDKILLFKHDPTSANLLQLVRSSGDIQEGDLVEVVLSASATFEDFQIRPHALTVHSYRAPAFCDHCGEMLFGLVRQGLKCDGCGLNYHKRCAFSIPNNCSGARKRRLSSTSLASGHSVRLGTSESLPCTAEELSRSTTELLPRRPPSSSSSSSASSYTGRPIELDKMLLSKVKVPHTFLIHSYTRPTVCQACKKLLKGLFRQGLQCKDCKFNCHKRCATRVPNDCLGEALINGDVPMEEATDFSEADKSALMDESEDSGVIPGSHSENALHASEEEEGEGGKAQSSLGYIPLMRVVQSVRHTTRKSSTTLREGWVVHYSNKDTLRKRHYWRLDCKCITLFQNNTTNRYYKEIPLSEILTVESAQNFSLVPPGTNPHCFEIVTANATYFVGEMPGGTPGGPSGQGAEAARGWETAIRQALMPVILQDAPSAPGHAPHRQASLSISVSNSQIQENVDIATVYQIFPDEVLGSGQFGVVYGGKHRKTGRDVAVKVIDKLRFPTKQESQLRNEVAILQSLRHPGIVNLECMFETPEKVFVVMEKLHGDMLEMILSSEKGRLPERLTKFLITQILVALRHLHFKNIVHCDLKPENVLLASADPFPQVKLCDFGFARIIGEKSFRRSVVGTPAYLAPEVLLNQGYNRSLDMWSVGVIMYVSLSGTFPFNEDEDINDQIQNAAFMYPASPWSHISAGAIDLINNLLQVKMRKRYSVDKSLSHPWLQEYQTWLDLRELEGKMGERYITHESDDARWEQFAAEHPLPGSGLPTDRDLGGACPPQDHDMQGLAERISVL

[2] = biological target: T2, Serine/threonine-protein kinase D3 (Homo sapiens) (UniProt O94806); details: at 0.1 µM
T2 sequence (whole entry): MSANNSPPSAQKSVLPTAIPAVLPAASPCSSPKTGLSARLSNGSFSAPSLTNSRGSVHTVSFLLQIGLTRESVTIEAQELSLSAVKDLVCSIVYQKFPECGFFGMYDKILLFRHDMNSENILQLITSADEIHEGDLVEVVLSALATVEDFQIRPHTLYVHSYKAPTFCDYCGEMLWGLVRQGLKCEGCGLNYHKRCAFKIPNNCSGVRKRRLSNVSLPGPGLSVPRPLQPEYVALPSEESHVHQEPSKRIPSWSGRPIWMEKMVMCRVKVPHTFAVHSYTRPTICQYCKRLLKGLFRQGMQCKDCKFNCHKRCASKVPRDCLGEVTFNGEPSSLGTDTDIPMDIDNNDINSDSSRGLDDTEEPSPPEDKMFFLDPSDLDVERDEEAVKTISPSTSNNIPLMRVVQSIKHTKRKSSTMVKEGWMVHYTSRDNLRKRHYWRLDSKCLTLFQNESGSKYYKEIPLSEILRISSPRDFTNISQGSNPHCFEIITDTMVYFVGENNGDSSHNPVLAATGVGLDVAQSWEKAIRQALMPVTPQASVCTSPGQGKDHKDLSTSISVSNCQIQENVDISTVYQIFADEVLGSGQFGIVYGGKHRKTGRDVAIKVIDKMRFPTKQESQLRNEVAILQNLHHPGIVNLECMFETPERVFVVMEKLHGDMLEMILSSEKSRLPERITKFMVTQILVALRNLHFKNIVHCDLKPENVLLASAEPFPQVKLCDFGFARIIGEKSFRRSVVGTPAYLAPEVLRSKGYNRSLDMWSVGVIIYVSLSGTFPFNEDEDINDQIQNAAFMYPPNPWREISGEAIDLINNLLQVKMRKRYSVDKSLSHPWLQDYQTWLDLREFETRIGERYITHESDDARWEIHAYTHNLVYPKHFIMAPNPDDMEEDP

[3] = biological target: T2, Serine/threonine-protein kinase D3 (Homo sapiens); details: at 1 µM
[4] = biological target: T3, cGMP-dependent protein kinase 1 (Homo sapiens) (UniProt Q13976); details: at 0.1 µM
T3 sequence (whole entry): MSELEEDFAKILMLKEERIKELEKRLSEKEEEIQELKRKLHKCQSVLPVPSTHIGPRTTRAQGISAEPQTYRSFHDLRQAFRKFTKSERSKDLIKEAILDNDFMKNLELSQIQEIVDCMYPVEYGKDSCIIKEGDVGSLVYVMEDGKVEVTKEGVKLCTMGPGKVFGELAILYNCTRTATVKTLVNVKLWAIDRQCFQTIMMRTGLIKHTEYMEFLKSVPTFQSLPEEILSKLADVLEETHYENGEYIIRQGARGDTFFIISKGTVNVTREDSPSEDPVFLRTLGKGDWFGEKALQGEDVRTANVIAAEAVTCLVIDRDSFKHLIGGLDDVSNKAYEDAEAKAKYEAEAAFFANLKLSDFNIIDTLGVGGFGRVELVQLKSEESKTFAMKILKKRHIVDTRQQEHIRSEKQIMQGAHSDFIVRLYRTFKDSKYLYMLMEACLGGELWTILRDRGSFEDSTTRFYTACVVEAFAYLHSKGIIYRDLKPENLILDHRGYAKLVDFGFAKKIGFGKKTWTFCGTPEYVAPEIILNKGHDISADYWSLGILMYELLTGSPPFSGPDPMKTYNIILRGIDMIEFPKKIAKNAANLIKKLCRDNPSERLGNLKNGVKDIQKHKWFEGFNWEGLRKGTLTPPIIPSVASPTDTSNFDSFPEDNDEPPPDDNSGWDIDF

[5] = biological target: T3, cGMP-dependent protein kinase 1 (Homo sapiens); details: at 1 µM
[6] = biological target: T4, cGMP-dependent protein kinase 2 (Homo sapiens) (UniProt Q13237); details: at 0.1 µM
T4 sequence (whole entry): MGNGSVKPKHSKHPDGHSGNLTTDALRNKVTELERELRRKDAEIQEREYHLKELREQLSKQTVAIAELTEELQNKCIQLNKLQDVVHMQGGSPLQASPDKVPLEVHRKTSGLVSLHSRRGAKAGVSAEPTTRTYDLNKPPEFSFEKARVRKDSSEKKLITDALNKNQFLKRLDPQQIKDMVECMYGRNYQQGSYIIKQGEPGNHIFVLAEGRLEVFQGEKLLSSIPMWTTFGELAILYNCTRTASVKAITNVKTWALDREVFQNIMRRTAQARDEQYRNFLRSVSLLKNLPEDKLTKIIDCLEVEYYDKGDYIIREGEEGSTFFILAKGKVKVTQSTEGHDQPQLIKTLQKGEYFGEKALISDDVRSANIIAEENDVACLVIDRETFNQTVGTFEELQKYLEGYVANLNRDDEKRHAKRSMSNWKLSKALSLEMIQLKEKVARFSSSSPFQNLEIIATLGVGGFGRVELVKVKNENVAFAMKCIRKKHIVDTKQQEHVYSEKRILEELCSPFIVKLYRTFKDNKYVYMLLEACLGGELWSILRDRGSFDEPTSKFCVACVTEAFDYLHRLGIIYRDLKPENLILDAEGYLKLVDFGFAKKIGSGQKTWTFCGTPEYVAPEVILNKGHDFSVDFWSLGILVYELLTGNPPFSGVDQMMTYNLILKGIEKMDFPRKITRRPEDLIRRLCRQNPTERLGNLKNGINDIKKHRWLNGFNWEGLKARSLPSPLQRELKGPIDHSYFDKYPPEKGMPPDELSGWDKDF

[7] = biological target: T4, cGMP-dependent protein kinase 2 (Homo sapiens); details: at 1 µM
[8] = biological target: T5, cAMP-dependent protein kinase catalytic subunit PRKX (Homo sapiens) (UniProt P51817); details: at 0.1 µM
T5 sequence (whole entry): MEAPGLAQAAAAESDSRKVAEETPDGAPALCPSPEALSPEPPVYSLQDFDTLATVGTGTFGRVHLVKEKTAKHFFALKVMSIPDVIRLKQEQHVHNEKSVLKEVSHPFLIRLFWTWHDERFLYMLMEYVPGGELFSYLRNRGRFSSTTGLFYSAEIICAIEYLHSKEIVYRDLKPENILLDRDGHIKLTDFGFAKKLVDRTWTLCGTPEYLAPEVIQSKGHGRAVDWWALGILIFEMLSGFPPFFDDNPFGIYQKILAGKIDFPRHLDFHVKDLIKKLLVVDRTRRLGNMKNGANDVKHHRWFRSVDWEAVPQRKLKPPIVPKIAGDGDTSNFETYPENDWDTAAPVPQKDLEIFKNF

[9] = biological target: T5, cAMP-dependent protein kinase catalytic subunit PRKX (Homo sapiens); details: at 1 µM
[10] = biological target: Rho-associated protein kinase 1 (Homo sapiens) (UniProt Q13464); details: at 0.1 µM;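 note: values are mean percent inhibition of ROCK1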
Chain of Rho-associated protein kinase 1 (Homo sapiens) (Q13464 2-1354 limits assumed): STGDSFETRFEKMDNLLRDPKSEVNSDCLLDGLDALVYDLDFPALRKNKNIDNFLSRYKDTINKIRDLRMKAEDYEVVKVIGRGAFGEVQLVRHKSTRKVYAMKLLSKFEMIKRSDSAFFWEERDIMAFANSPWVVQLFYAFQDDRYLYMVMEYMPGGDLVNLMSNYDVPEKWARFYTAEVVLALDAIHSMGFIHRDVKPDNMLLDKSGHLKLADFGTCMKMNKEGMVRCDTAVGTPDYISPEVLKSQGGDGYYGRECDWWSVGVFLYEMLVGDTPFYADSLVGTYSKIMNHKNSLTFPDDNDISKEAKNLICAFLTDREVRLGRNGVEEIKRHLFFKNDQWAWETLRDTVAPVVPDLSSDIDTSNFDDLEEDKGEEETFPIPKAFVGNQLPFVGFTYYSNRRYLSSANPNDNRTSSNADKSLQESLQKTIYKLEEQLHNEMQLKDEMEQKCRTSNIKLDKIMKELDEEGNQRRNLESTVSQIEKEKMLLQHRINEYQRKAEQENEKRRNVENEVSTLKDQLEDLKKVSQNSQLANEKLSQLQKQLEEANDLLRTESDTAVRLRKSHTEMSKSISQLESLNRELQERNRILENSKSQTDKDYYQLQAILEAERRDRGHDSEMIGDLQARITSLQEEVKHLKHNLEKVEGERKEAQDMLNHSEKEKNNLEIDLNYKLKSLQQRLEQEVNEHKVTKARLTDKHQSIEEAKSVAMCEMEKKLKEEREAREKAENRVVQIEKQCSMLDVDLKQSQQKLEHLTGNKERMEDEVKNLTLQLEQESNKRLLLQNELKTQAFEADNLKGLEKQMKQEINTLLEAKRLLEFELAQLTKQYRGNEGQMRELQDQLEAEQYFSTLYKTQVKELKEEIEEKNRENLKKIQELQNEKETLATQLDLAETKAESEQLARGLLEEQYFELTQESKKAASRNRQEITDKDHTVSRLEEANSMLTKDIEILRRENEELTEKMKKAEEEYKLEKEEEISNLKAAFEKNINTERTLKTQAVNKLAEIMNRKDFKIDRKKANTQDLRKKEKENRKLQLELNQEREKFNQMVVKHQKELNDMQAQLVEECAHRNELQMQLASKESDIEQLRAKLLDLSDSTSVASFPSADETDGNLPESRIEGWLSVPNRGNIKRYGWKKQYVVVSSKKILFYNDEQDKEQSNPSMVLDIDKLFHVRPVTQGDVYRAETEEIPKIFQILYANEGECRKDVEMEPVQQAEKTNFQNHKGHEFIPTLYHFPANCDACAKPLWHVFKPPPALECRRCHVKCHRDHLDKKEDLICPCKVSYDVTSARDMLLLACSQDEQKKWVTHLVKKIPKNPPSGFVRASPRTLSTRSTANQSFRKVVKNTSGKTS

Row | SMILES | inhibition [1] [%] | inhibition [2] [%] | inhibition [3] [%] | inhibition [4] [%] | inhibition [5] [%] | inhibition [6] [%] | inhibition [7] [%] | inhibition [8] [%] | inhibition [9] [%] | inhibition [10] [%]
1 | Cc1ccc(NC(=O)CC2CC2)cc1-c1ccc(C(=O)NCC2CC2)cc1 | 3.78 | 3.15 | 3.66 | 2.45 | 1.88 | 1.38 | 2.64 | 1.92 | 2.19 | 1
2 | CN(C)C(=O)O[C@H]1CN[C@H](C#Cc2cc3ncnc(Nc4ccc(OCc5cccc(F)c5)c(Cl)c4)c3s2)C1 | 1.92 | 2.56 | 2.75 | 2.24 | 6.88 | -0.06 | 5.82 | 1.35 | 3.67 | 1.82
3 | Cc1ccc(O)cc1Nc1ccnc2ccc(S(C)(=O)=O)cc12 | 33.2 | 6.86 | 22.7 | 2.84 | 4.22 | 1.71 | 4.03 | 2.75 | 4.14 | 1.34
4 | O=S(=O)(CCOCc1ccc(-c2ccc3ncnc(Nc4ccc(OCc5cccc(F)c5)c(Cl)c4)c3c2)o1)c1ccccc1 | 2.14 | 1.07 | 1.96 | 1.36 | 2.37 | 1.18 | 2.63 | 1.21 | 1.09 | 1.34
5 | COc1ccc2ncnc(Nc3ccc(OCc4ccccc4)cc3)c2c1 | 2.88 | 0.89 | 2.6 | 0.77 | 1.95 | 0.94 | 2.5 | 1.23 | 1.9 | -0.05
6 | CN(C)C(=O)O[C@@H]1CN[C@@H](C#Cc2cc3ncnc(Nc4ccc(OCc5cccc(F)c5)c(Cl)c4)c3s2)C1 | 5.06 | 1.06 | 4.35 | -0.86 | 1.64 | 0.46 | 2.7 | -0.77 | -1.92 | -0.58
7 | C[C@@H](Oc1cc(-n2cnc3ccc(OCC4CCN(C)CC4)cc32)sc1C(N)=O)c1ccccc1C(F)(F)F | 22.1 | -0.13 | 16.9 | -2.23 | 0.25 | -1.61 | 0.31 | -0.03 | -1.15 | 0.29
8 | FC(F)(F)c1ccc(-c2nn3ncccc3c2-c2ccnc(Nc3ccc4c(c3)OCCO4)n2)cc1 | 3.07 | -0.32 | -0.07 | 3.5 | 5.3 | 3.41 | 4.83 | 5.94 | 8.53 | 1.44
9 | Nc1nccc(C#Cc2cncnc2Nc2ccc(OCc3cccc(F)c3)c(Cl)c2)n1 | 5.62 | 5.15 | 5.74 | 2.37 | 5.43 | 1.99 | 7.43 | 0.49 | -0.22 | 0.91
10 | O=C1Nc2ccc(-c3cccnc3)cc2C1=Cc1cc(Br)c(O)c(Br)c1 | 4.38 | 4.62 | 5.23 | 4.28 | 11 | 2.46 | 4.63 | 1.55 | -0.22 | 1.68
11 | NC(=O)c1cccc(Nc2nccc(Nc3cccc(F)c3)n2)c1 | 0.2 | 0.7 | 1.01 | 0.12 | -0.32 | 0.77 | 0.47 | 1.19 | 0.35 | 0.28
12 | OCc1ccc(-c2nc(-c3ccccn3)c(-c3ccc4c(c3)OCO4)[nH]2)cc1 | 9.51 | 5.74 | 8.28 | 1.9 | 2.98 | 2.69 | 3.26 | 1.55 | 0.61 | 1.43
13 | [O-][S+]1CCN(Cc2ccc(-c3ccc4ncnc(Nc5ccc(OCc6ccccc6)c(Cl)c5)c4c3)o2)CC1 | 1.77 | 1.61 | 2.2 | 1.79 | 0.53 | 0.97 | 2.95 | 1.3 | 1.17 | 0.9
14 | N#Cc1cccc(Nc2nccc(-c3cnn4ncccc34)n2)c1 | 46.8 | 10.5 | 54.9 | 10.8 | 50.2 | 4.14 | 25.9 | 1.47 | 2.66 | 1.39
15 | ON=C1CCc2cc(-c3nc(C4CCNCC4)[nH]c3-c3ccncc3)ccc21 | 9.97 | 1.39 | 8.68 | -0.33 | 1.76 | 0.54 | 2.55 | -0.73 | -2.69 | 0.17
16 | NS(=O)(=O)c1ccc(N/N=C2\C(=O)Nc3ccc(Cl)cc32)cc1 | 5.28 | 3.58 | 5.68 | 2.65 | 6.01 | 3.85 | 5.8 | 4.2 | 7.86 | 0.31
17 | COc1ccc(-c2nn3ncccc3c2-c2ccnc(Nc3cccc(C(F)(F)F)c3)n2)cc1 | 3.1 | 3.18 | 3.3 | 1.97 | 2.64 | 1.78 | 2.6 | 2.11 | 1.89 | 0.25
